Most compounds without a hit are left out; they make up all but 1.2% or so of the library.
SKN-1 block: blocks SKN-1 activity in C. elegans | C. elegans VP596 Pgst-4::GFP/RFP ratio, acrylamide-induced, 24 h | AID 624304 | inhibition, % at 21.8 µM | 0.49% of 360,000 active;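 active = interference check ratio from 0.5 to 1.5 plus GFP to RFP signal ratio inhibition reaching or exceeding a fixed threshold, cut at about 30% in these data, passing the limit was not always enough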
Platelet DG rel: modulates dense granule release in human platelets. human platelet-rich plasma, SFLLRN dense granule ATP release, luminescence. inhibition, %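 (compounds screened at 7.5 µM in platelet-rich plasma)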. 0.22% of 300,000 active. AID 1663;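 active = mean replicate score, as percent of positive control, at or above 50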
VLA-4 inh: inhibition in a human VLA-4 binding assay | VLA-4 expressing cells, ligand binding flow cytometry | inhibition, % (about 7 µM as worked out from the volumes in the protocol) | 0.2% of 330,000 active; in the data active = inhibition above about 50%
Target sequence (P13612 whole entry, looked up): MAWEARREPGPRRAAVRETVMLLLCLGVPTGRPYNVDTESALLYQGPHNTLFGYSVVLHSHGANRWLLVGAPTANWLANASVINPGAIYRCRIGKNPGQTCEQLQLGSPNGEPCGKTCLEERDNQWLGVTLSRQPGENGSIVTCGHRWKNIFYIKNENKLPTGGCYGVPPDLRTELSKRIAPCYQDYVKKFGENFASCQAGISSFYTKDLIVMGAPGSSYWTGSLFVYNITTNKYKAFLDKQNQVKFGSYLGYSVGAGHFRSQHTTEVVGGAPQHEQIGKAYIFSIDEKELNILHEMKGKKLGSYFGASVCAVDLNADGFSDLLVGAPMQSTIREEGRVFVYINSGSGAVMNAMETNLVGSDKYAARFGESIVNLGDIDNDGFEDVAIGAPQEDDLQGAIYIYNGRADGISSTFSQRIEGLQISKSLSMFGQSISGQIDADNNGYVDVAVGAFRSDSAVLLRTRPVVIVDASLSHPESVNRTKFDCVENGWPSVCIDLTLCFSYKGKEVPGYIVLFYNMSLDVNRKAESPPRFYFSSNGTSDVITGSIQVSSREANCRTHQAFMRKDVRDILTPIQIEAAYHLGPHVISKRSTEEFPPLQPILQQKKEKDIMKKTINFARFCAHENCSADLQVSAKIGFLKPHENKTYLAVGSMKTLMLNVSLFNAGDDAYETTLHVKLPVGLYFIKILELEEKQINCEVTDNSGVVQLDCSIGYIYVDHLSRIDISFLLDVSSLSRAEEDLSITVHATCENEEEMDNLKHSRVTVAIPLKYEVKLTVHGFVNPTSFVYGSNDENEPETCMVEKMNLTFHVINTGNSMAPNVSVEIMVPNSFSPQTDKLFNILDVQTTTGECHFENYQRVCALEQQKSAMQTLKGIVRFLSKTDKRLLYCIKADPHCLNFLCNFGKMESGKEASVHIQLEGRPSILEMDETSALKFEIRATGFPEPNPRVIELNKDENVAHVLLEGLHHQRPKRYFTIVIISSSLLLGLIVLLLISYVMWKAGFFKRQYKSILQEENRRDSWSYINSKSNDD
ABCB6 inh 2: inhibitors of human ABC transporter ABCB6 | K562-ABCB6 porphyrin accumulation, flow cytometry, 1 h; stronger effect = lower value | 0.19% of 360,000 active | Q9NP58 | fluorescence ratio to DMSO, % at 10 µM;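 active = fluorescence ratio to DMSO below 75%, the collection mean minus 3 SD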;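 note: signal is porphyrin accumulated inside mitochondria; lower ratio means ABCB6 inhibition with less porphyrin fluorescence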
CR mimetic SO: yeast age-related superoxide inhibition as caloric restriction mimetic; superoxide response (% of plate mean), % at 10 µM; 0.18% of 330,000 active; S. cerevisiae aged cells, superoxide DHE fluorescence; stronger effect = lower value;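 active = superoxide response under a set limit, about three screen SD below normal, cut at about 65% in these data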;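 note: yeast aged for seven days with compound at 30 °C before DHE staining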
VLA-4 allo CP: human VLA-4 allosteric modulation in cherry picked compounds; AID 2813; shares compounds with VLA-4 inh; U937 cells, HUTS-21 LIBS mAb binding, flow cytometry; LDV ligand present at threefold Kd; inhibition, % at 6.7 µM; 2% of 1,300 active; in the data active = inhibition above about 40%
Numbers stand for hits; - = inactive; . = no result given.

SMILES	SKN-1 block	Platelet DG rel	VLA-4 inh	ABCB6 inh 2	CR mimetic SO	VLA-4 allo CP
O=C(CN1CCCCC1)N1N=C(c2cccs2)CC1c1cccs1 (stereo unspecified)	-	-	-	-	-	-
O=C(c1ccc(CN2CCc3ccccc3C2)cc1)N1CCN(c2ccccc2)CC1	-	-	-	-	-	-
COCCNC(=O)/C(C#N)=C/c1c(F)cccc1Cl	-	-	-	-	-	-
O=C(c1ccc2nc(N3CCOCC3)sc2c1)N1CCCC1	-	-	-	-	-	.
CCOC(=O)c1c(NC(=O)COC)sc(C(C)=O)c1C	-	-	-	-	-	.
CC(=O)OC[C@@H]1CN(Cc2ccccc2)C[C@H](n2cnc3c(N4CCN(c5ccccc5)CC4)ncnc32)O1	-	.	.	-	.	.
CCn1ccnc1CN(C)Cc1cn(C)nc1-c1ccccc1F	-	-	-	-	-	-
CC(Sc1nc(-c2ccccc2)c(-c2ccccc2)[nH]1)C(=O)NCC1CCCO1 (stereo unspecified)	-	.	.	-	.	.
CCCC(=O)N1CCC1(C)C(=O)Nc1ccc2nccnc2c1 (stereo unspecified)	-	.	.	-	.	.
COc1ccc(-c2c(C(F)(F)F)oc3c(CN4CCN(C)CC4)c(O)ccc3c2=O)cc1	-	-	92	-	-	-
CCn1c(=N)n(CC(O)c2cccs2)c2ccccc21 (stereo unspecified)	-	-	-	-	-	-
O=C(COc1ccc2c(-c3ccccc3)cc(=O)oc2c1)N1C[C@H]2C[C@@H](C1)c1cccc(=O)n1C2	-	.	.	-	.	.
CCCCNC(=O)c1nc(C2CCN(S(=O)(=O)c3ccc(C(F)(F)F)cc3)CC2)oc1-c1ccccc1	-	.	.	.	.	.
NC(=O)Cn1cc(C(=O)C(=O)N2CCOCC2)c2ccccc21	-	-	-	-	-	-
COc1cc(C(=O)NC2CC2)cc(OC)c1OC	-	.	.	-	.	.
Cc1cc(O)c(NC(=O)c2cc([N+](=O)[O-])ccc2Cl)cc1C	-	-	51	-	-	-
COc1ccc(Br)cc1CNC(=O)CCCc1cn(C)c2ccccc12	-	-	53.1	-	-	-
O=C1Cc2cc(S(=O)(=O)N3CCNCC3)ccc2N1	-	.	-	-	-	-
CC1(C(=O)Nc2ccc3c(c2)OCCO3)CSCC(=O)N1Cc1ccco1 (stereo unspecified)	-	.	.	.	.	.
CC(=O)Nc1ccc(N2C(=O)CC(N3CC(C)OC(C)C3)C2=O)cc1 (stereo unspecified)	-	-	-	-	-	-
CC1=C(C(=O)N(C(C)C)C(C)C)CC(CC(=O)NCc2cccc3ccccc23)C(=O)N1CCC1=CCCCC1 (stereo unspecified)	-	.	.	-	.	.
Cc1ccc(S(=O)(=O)c2ccc(Cl)cc2)cc1S(=O)(=O)N(C)CC(=O)O	-	-	-	-	-	-
COC1=CC(C)C2CC3OC(O)CC4C(C)=C(OC)C(=O)C(C2(C)C1=O)C34C (stereo unspecified)	-	.	.	-	.	.
Nc1ncnc2nc(SCCOc3ccc(Cl)cc3)[nH]c12	-	-	-	-	-	-
CC(C)[C@@H]1Cc2[nH]c(=O)[nH]c(=O)c2[C@H](C)O1	-	.	.	-	.	.
SMILES	SKN-1 block	Platelet DG rel	VLA-4 inh	ABCB6 inh 2	CR mimetic SO	VLA-4 allo CP
Cc1cccc(C)c1NC(=O)C1(C)CSCC(=O)N1CCc1c[nH]c2ccccc12 (stereo unspecified)	-	.	.	.	.	.
O=C(NC1CCCC1)C(C1CC1)n1c(-c2ccccn2)nc2ccccc21 (stereo unspecified)	-	.	.	.	.	.
Cc1nc(N2CCN(Cc3ccc(Cl)cc3)CC2)c2oc3ccccc3c2n1	-	-	-	-	-	.
Cc1nc(N2CCN(c3ccccc3)CC2)nc2c1C(=O)CC(C)C2 (stereo unspecified)	-	-	-	-	-	.
CCOCCn1c(=NC(=O)/C=C/c2ccccc2Cl)sc2cc(NC(C)=O)ccc21	-	-	-	-	-	-
COc1cccc(CN2CCC2(C)C(=O)Nc2cccc(Oc3ccccc3)c2)c1F (stereo unspecified)	-	.	.	-	.	.
COCCCC1CCN(Cc2nc(-c3ccccc3)no2)CC1	-	-	-	-	-	-
CC(C)NC(=O)CCCC(=O)NC(C)C	-	-	-	-	-	-
COc1ccccc1-c1ccc2c(c1)C(C)(Cc1ccc(F)c(Cl)c1)C(=O)N2 (stereo unspecified)	-	.	.	-	.	.
O=C(CCC(=O)Nc1ccc(F)cc1)N/N=C/c1ccncc1	-	-	56	-	-	-
O=C(CC1SCCNC1=O)Nc1ccccc1Cl (stereo unspecified)	-	-	59	-	-	-
CC1(C)CC(NCCN2CCN(C3=CC(=C(C#N)C#N)CC(C)(C)C3)CC2)=CC(=C(C#N)C#N)C1	-	-	50	-	-	-
O=C(Nc1ccccc1)Nc1cccc2cccnc12	-	-	69	-	-	-
Cc1ccccc1COC(=O)CCCC1=NS(=O)(=O)c2ccccc2N1	-	-	-	-	-	.
COc1cccc2cc(C(N)=O)oc12	-	-	51	-	-	-
CCc1cc2c(=O)n3c(nc2s1)-c1[nH]c2ccc(OC)cc2c1CC3	-	-	-	-	-	-
CN(CC(=O)NCc1ccccc1F)S(=O)(=O)c1ccc(Cl)cc1	-	-	-	-	-	-
O=C(NC1CCCCC1)C1c2ccccc2OCC(=O)N1Cc1ccco1 (stereo unspecified)	-	.	.	-	.	.
Cc1ccc(NC(=O)c2ccc3nc(N4CCOCC4)sc3c2)c(Cl)c1	-	-	-	-	-	-
COc1ccc2nc(N3CCCC(C(=O)NCCc4ccc(OC)c(OC)c4)C3)sc2c1 (stereo unspecified)	-	-	-	-	-	.
CSc1nnc(CNS(=O)(=O)c2ccc(Br)cc2)n1C	-	-	-	-	-	.
CCN(CC(=O)NCc1ccc(Cl)cc1)S(=O)(=O)c1ccc(F)cc1	-	-	-	-	-	-
O=C(COc1ccccc1)NCc1nnc2c3ccccc3c(-c3ccccc3)nn12	-	-	56	-	-	-
CCOC(=O)CSc1ccc2nnc(-c3cccnc3)n2n1	-	-	-	-	-	-
COc1ccc(NC(=O)C2(C)CCN2Cc2cccc(OC)c2F)cc1OC (stereo unspecified)	-	.	.	-	.	.
SMILES	SKN-1 block	Platelet DG rel	VLA-4 inh	ABCB6 inh 2	CR mimetic SO	VLA-4 allo CP
CC(=O)NC(C)(c1ccccc1)c1nc(-c2cncnc2)cs1 (stereo unspecified)	-	.	.	-	.	.
COc1ccc(NC(=O)Nc2ccc3c(c2)C(=O)N([C@H](C)CO)C[C@H](C)[C@@H](CN(C)C(=O)NC2CCCCC2)O3)cc1	-	.	49.6	-	-	-
Cn1c(NC(=S)Nc2ccccc2)nc2ccccc21	-	-	-	-	-	-
CCN(CC)C(=O)C1=C(C)N(CCCN2CCCC2=O)C(=O)C(CC(=O)NCCCCc2ccccc2)C1 (stereo unspecified)	-	.	.	-	.	.
CCN1CCCC1CNC(=O)C(=O)NC1CC1 (stereo unspecified)	-	-	-	-	-	-
C[C@@]12CC[C@@H](C3=C(CCC3)C1)N2c1ccccc1	-	.	.	.	.	.
C=C1C(O)[C@@H]2O[C@]3(CC[C@H](/C=C/C(C)[C@@H]4CC(C)=CC5(O[C@H](C[C@@](C)(O)CO)CCC5O)O4)O3)CC[C@H]2O[C@@H]1C(O)CC(C)[C@H]1OC2(CCCCO2)CCC1C (stereo partly specified)	.	.	54	.	-	52
O=C(Nc1ccccn1)C1CCN(C(=O)c2ccc(F)cc2)CC1	-	-	-	-	-	-
Oc1ccc(NC(=S)Nc2ccccc2)cc1	-	-	-	-	-	-

Screening results from PubChem BioAssay.
